CD40 NFkB inh = inhibitors of CD40-induced NF-kB signaling, primary screen, BL2 cells, luciferase reporter, single point. CD40L-induced, 4 h. inhibition, % at 10 µM. 83,000 compounds, 0.94% hits. AID 1053188, 2014;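 active = mean inhibition of at least 50% with a set share of replicates also reaching that level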;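 note: 0% = neutral control wells and 100% = IKK inhibitor VII at 50 µM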
An asterisk follows results filed as active; ! = a repeat was not active; [ ] = dose if it differs, or a comment. This is one part of a sample in which hits are shown more often than they occur.

SMILES	CD40 NFkB inh
CCOC(=O)/C=C/S(=O)(=O)c1ccc(NC(C)=O)cc1	110*
CO[C@H]1CN(C)C(=O)c2cc(NC(=O)C3CCOCC3)ccc2OC[C@@H](C)N(CC2CC2)C[C@H]1C	-8
C[C@H](CO)N1C[C@H](C)[C@@H](CN(C)C(=O)Cc2cccnc2)Oc2cc(C#Cc3ccccc3F)ccc2S1(=O)=O	-20[25 µM]
C[C@@H]1CN([C@@H](C)CO)C(=O)c2ccccc2-c2ccccc2CO[C@@H]1CN(C)Cc1ccc(C(F)(F)F)cc1	3
COCc1cc(=O)[nH]c(Nc2nc3ccccc3o2)n1	17
O=C(C[C@@H]1CC[C@@H]2[C@H](COC[C@H](O)CN2Cc2ccc(C(F)(F)F)cc2)O1)N1CCc2ccccc2C1	9[25 µM]
Cc1ccc(S(=O)(=O)CS(=O)(=O)c2ccc(C)cc2)cc1	2
C/C(=N/NC(=O)c1ccccn1)c1ccco1	18
c1ccc(-c2nc(NCc3ccco3)c3ccccc3n2)nc1	53*
CS(=O)(=O)c1ccc(C(=O)OCC(=O)NC(=O)C2COc3ccccc3O2)cc1[N+](=O)[O-] (stereo unspecified)	95*
Cc1ccnc(NC(c2cccnc2)c2ccc3cccnc3c2O)c1 (stereo unspecified)	-33
CCCC#Cc1ccc2c(c1)[C@@H]1[C@@H](CCN1S(=O)(=O)c1cn(C)cn1)[C@@H](CO)N2	-32[25 µM]
CC(=O)Nc1ccc2c(c1)Cc1cc(N3C(=O)C=CC3=O)ccc1-2	97*
CCNC(=O)[C@@H]1[C@@H](CO)[C@@H]2Cn3c(ccc(-c4cccc(OC)c4)c3=O)[C@@H]2N1C(=O)NC(C)C	-5[25 µM]
CC12CN3CC(C)(CN(C1)C3c1ccc3ccccc3c1O)C2=O (stereo unspecified)	7
O=C1N[C@H](Cc2ccccc2)COCc2cn(nn2)CC[C@@H]1Cc1cccc(F)c1	-5[25 µM]
COc1ccc(C#Cc2ccc([C@@H]3[C@H]4CN(C(=O)Nc5cccc(F)c5)CCCCN4[C@H]3CO)cc2)cc1	5[25 µM]
CCS(=O)(=O)N(C)C1c2cc(C#N)ccc2OC(C)(C)C1O (stereo unspecified)	1[25 µM]
C[C@H](NC(=O)C[C@H]1C=C[C@H](NS(=O)(=O)c2cccc(F)c2)[C@H](CO)O1)c1ccccc1	-7[25 µM]
C[C@H]1CCCCO[C@H](CN(C)C(=O)c2ccncc2)[C@@H](C)CN([C@@H](C)CO)C(=O)c2cc(NS(=O)(=O)c3cccs3)ccc2O1	-3[25 µM]
C[C@H]1CN(C)C(=O)c2cc(N)ccc2O[C@H]1CN(C)C	4
CC(C)NC(=O)Nc1ccc2c(c1)CC(=O)N(C)C[C@@H](C)[C@H](CN(C)C(=O)OC(C)(C)C)O2	0
C/C(=C/c1ccc(C(=O)O)cc1)c1ccc2c(c1)C(C)(C)CCC2(C)C	11[25 µM]
CO[C@H]1CN(C)C(=O)c2ccc(NC(C)=O)cc2OC[C@H](C)N(Cc2cccc(F)c2)C[C@@H]1C	5[25 µM]
N#C[C@H]1[C@@H](c2ccccc2)[C@H](CO)N1C(=O)c1ccc2c(c1)OCO2	-10[25 µM]
SMILES	CD40 NFkB inh
CC12CN3CC(C)(CN(C1)C3c1ccc3c(c1)OCO3)C2=O (stereo unspecified)	36*
CNc1c2cccc(C)c2nc2c(C(=O)NCCN(C)C)cccc12	86*
CC(C)c1cccc(NC(=O)C[C@H]2CC[C@H]3[C@@H](COc4ccc(NC(=O)c5cnccn5)cc4C(=O)N3C)O2)c1	4[25 µM]
C[C@@H]1CN([C@H](C)CO)C(=O)Cc2cc(NS(=O)(=O)c3ccc(F)cc3)ccc2O[C@H]1CN(C)Cc1ccncc1	5[25 µM]
Cc1ccc(NC(=O)N2CCC(c3nc4c(nnn4Cc4cccc(Cl)c4)c(=O)[nH]3)CC2)cc1	42
C[C@@H]1CN(C)C(=O)c2cccc(N(C)C)c2O[C@H]1CN(C)C(=O)OC(C)(C)C	4
O=C(Nc1cccc(C(F)(F)F)c1)OCc1ccncc1	3
Cc1cc(Br)c(OCc2ccc(C(=O)N/N=C/c3ccc[nH]3)cc2)c(Br)c1	75*
CN(C)C(=O)C[C@@H]1CC[C@H]2[C@@H](COc3ccc(NC(=O)C4CCCC4)cc3C(=O)N2C)O1	4
CC(C)NC(=O)N1Cc2cc(C(=O)NC3Cc4ccccc4C3)nc(-c3cccc(-c4cccnc4)c3)c2[C@@H]1CCO	57*[25 µM]
N#Cc1cccc(-c2ccc([C@@H]3[C@H]4CN(C(=O)Nc5cccc(F)c5)CCCCN4[C@H]3CO)cc2)c1	18[25 µM]
CC[n+]1c(/C=C(/C)SC)sc2ccccc21	26
O=C1NCCOCn2nncc2CC[C@@H]1Cc1ccccc1	-1
Cc1ccccc1S(=O)(=O)N1C[C@@H]2N[C@H](C1)C2c1ccc(-c2cccc(C#N)c2)cc1 (stereo partly specified)	54*![25 µM]
COc1ccc(-c2cc(C(=O)N3CCCC3)c3ccccc3n2)cc1	-57
COc1ccc(-c2nc(-c3ccccn3)ncc2S(C)(=O)=O)cc1	9
CNS(=O)(=O)c1ccc(C)cc1	6
CN(C)c1ccc(C=c2c3cc(O)ccc3n3c2cc(-c2ccccc2)[n+]3C)cc1	80*
O=C(C[C@H]1C[C@H]2c3cc(NS(=O)(=O)c4ccccc4)ccc3O[C@H]2[C@@H](CO)O1)NC1CCCCC1	-1
CN1CCN(C(=O)C[C@@H]2CC[C@H]3[C@@H](COc4ccc(NC(=O)C5CCCC5)cc4C(=O)N3C)O2)CC1	3
Cc1ccc(NC(=O)CNC(=O)c2cccc(C)c2)nc1	58*
C/C=C/c1ccc([C@@H]2[C@@H](CO)N3C(=O)CN(S(=O)(=O)c4ccccc4)C[C@H]23)cc1	6[25 µM]
Cn1cnc([N+](=O)[O-])c1Sc1ccncn1	5
CCc1cnc(N2[C@@H](C#N)[C@@H](c3ccc(C#CCC4CCCC4)cc3)[C@@H]2CO)s1	16[25 µM]
C[C@@H]1CCCCO[C@@H](CN(C)Cc2ccc(C(F)(F)F)cc2)[C@@H](C)CN([C@H](C)CO)C(=O)c2cc(NC(=O)Nc3cccc4ccccc34)ccc2O1	16[25 µM]
O=S(=O)(c1ccc(F)cc1)N1CCCCN2[C@H](CO)[C@H](c3ccc(-c4cncnc4)cc3)[C@@H]2C1	15[25 µM]
C[C@H](CO)N1C[C@H](C)[C@H](CN(C)Cc2cccc(C(=O)O)c2)OCc2ccccc2-c2c(n(C)c3ccccc23)C1=O	-9
COc1ccc(NC(=O)N[C@H]2CC[C@H](CCNC(=O)CN3CCOCC3)O[C@H]2CO)cc1	-2[25 µM]
C[C@H](NC(=O)N(C)C[C@H]1OCc2ccccc2-c2ccccc2C(=O)N([C@H](C)CO)C[C@@H]1C)c1ccccc1	-18[25 µM]
C[C@H]1CN([C@@H](C)CO)C(=O)c2ccccc2-c2ccccc2CO[C@H]1CN(C)Cc1ccc(O)cc1	-4

Screening results as filed in PubChem BioAssay.
